AmpC inh detg = qHTS Inhibitors of AmpC Beta-Lactamase (assay with detergent); Potency, µM (doses to about 114 µM), inactives show top-dose activity change, negative = inhibition, most hits filed as inhibitors; 0.041% of 370,000 active; P00811; AmpC hydrolysis of nitrocefin, absorbance 480 nm, 0.01% Triton;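 further: 0% = no-compound wells and -100% = no-enzyme wells; nearly all actives have a fitted effect of over 25% in size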
Target sequence (P00811 whole entry, looked up): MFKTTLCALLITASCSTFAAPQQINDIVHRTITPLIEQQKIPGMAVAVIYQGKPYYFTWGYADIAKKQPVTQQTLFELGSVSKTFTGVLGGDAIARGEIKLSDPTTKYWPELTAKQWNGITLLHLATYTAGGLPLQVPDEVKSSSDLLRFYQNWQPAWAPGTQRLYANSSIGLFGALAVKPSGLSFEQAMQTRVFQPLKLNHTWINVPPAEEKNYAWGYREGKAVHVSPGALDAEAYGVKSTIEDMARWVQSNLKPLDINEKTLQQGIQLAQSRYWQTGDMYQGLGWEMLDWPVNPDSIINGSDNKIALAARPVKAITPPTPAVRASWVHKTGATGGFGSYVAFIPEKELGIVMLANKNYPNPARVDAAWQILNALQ
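AmpC (5.3 nM in the dispensed reagent) in 20 mM phosphate pH 7.0 with 0.01% (detergent screen) or 0.0001% Triton X-100 was preincubated with compounds for 15 min at room temperature. Nitrocefin was then added from an 800 uM solution, and hydrolysis was followed at 480 nm.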
Sm TGR inh = qHTS Assay for the Inhibitors of Schistosoma Mansoni Peroxiredoxins | Schistosoma mansoni thioredoxin glutathione reductase (TGR), Q962Y6 | purified TGR, DTNB reduction, TNB absorbance 405 nm | Potency, µM (doses to about 114 µM), for the others: top-dose activity change, negative = inhibition, hits mostly inhibitors | 3% of 360,000 active; further: nearly all actives have a fitted effect of over 60% in size
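Kinetic colorimetric format: TGR-catalysed, NADPH-driven DTNB reduction monitored via TNB absorbance. Enzyme dispensed at 20 nM; compound exposure 15 min at room temperature before reaction start.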
AmpC inh no detg = qHTS Inhibitors of AmpC Beta-Lactamase (assay without detergent). AmpC nitrocefin hydrolysis, absorbance 480 nm, 0.0001% Triton. Potency, µM (doses to about 57.1 µM), for the others: top-dose activity change, negative = inhibition, actives largely listed as inhibitors. 0.52% of 330,000 active. AID 485341, 2010;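 further: plate controls were no compound for no effect and no enzyme for full effect; nearly all actives have a fitted effect of over 20% in size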
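AmpC (5.3 nM in the dispensed reagent) in 20 mM phosphate pH 7.0 with 0.01% (detergent screen) or 0.0001% Triton X-100 was preincubated with compounds for 15 min at room temperature. Nitrocefin was then added from an 800 uM solution, and hydrolysis was followed at 480 nm.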
* marks the source's active call; other numbers are inactive results; ? = inconclusive; nt = no result given; [ ] = remark or other dose. A selection: hits, their analogues and other compounds. The true share with any hit is near 3.3%. The call rests on the fitted dose curve; in most records, active means well fitted curve in the direction sought with a large enough effect; inconclusive means small, poorly fitted or top-dose-only effect, or another doubt; inactive means no such curve, though single readings can be large; an effect the other way counts as inactive or inconclusive. Unless noted, on the % scale 0 is the no-effect control and ±100 the full control effect; potency means the concentration at half of the fitted maximal effect.

SMILES	AmpC inh detg	Sm TGR inh	AmpC inh no detg
COc1ccc(S(=O)(=O)n2nc(OC(=O)c3ccccc3)cc2N)cc1	-13%	-28%	-34%
O=C(NC(=S)Nc1ccc(S(=O)(=O)Nc2nccs2)cc1)c1ccccc1	-2%	35µM*	-18%
CCC1(c2ccccc2)NC(=O)N(CC(=O)NCc2ccccc2OC)C1=O (stereo not drawn)	5%	1%	4%
O=C(NNS(=O)(=O)c1ccccc1)c1cccc(F)c1	-15%	56µM*	250%
CC(C)c1ccc(C2c3c(oc4ccc(Cl)cc4c3=O)C(=O)N2CCCN2CCOCC2)cc1 (stereo not drawn)	-6%	-13%	nt
CSc1ccc(CCNC(=O)c2ccc3c(c2)nc2n3CCCCC2)cc1	14%	2%	nt
CCc1ccc(NC(=O)c2ccc(NS(=O)(=O)c3c(C)noc3C)cc2)cc1	3%	3%	nt
COc1cc(OC)cc(-n2c(=O)c3ccccc3n(Cc3ccccc3C#N)c2=O)c1	3%	-8%	nt
Cc1ccc(NC(=O)C(OC(=O)c2ccc(O)cc2)c2ccccc2)cc1Cl (stereo not drawn)	-3%	3%	7.1µM*
Cc1ccc(C)c(S(=O)(=O)Nc2ccc(O)c(C(=O)O)c2)c1	-6%	-17%	-24%
Clc1cccc(-c2nc3ccccn3c2Nc2ccc3c(c2)OCCO3)c1	0%	0%	nt
Cc1nn2c3c(cnc2c1-c1ccccc1)C(=O)CC(c1ccccc1)C3 (stereo not drawn)	-14%	12%	-2%
CC(=O)Nc1ccc(N(C(=O)c2cnccn2)C(C(=O)NC2CCCCC2)c2ccc(O)cc2)cc1 (stereo not drawn)	7%	16µM*	-26%
CCOC(=O)C1=C(C)N=c2s/c(=C3\C(=O)Nc4ccccc43)c(=O)n2C1c1ccc2c(c1)OCO2 (stereo not drawn)	3%	4µM*	-22%
CC(C)c1ccc(NC(=O)CN2C(=O)CSc3ccc(S(=O)(=O)N4CCCC4)cc32)cc1	15%	1%	nt
COc1ccc(OCC2CCNCC2)cc1	-4%	35µM*	-11%
CC(=O)NS(=O)(=O)c1ccc(NC(=S)NC(=O)c2ccco2)cc1	-8%	0%	-5%
CC(Sc1nnc2ccc3ccccc3n12)C(=O)Nc1ccc(Cl)cc1 (stereo not drawn)	18%	3%	nt
COc1cc(-c2cccs2)cc(=O)c2c(C)oc(C)c12	1%	40µM*	-26%
O=C(CSc1nccn1-c1cccc(Cl)c1)Nc1cccc2ccccc12	2%	2%	nt
Cc1cccn2c(=O)c3cc(C(=O)NC4CCCC4)c(=N)n(Cc4ccc(F)cc4)c3nc12	?	-17%	-17%
COc1ccc(CCn2c(C)cc(C(=O)COC(=O)c3ccc(NC(=O)CC#N)cc3)c2C)cc1	-7%	10%	18µM*
O=C(CCN1CCOCC1)c1ccc(N2CCCCC2)cc1	6%	14µM*	0%
CC(C)N1CCc2c(sc(NC(=O)CCc3ccccc3)c2C(N)=O)C1	3%	-19%	5%
COc1ccc2nc(Cl)c(C3CC(c4ccco4)=NN3C(=O)CCC(=O)O)cc2c1 (stereo not drawn)	-1%	?	-21%
SMILES	AmpC inh detg	Sm TGR inh	AmpC inh no detg
Cc1cccc(CNC(=O)CCCN2C(=O)c3cccnc3Oc3ccccc32)c1	15%	2%	nt
CCN(CC)c1ccc(NC(=O)CSc2nc3ccccc3c(=O)[nH]2)cc1	?	-3%	20µM*
COc1ccccc1CNc1nc2ccccc2c2nc(-c3cccnc3)nn12	25%	-3%	nt
Cc1nn(-c2cc(C(F)(F)F)ccc2Cl)c2nc(C(Cl)(Cl)Cl)[nH]c(=O)c12	1%	20µM*	-47%
CCn1c(-c2ccccc2)c(C(=O)CCl)c2ccccc21	-6%	18µM*	-41%
CCN(C(=O)Cn1ncc2c(=O)oc3ccc(C)cc3c21)c1cc(OC)ccc1OC	4%	0%	nt

Screening results from PubChem.
